The results in this text go back to article PMC5540273 (PLoS ONE, 2017).

In assay [1] the test system is T1, RSK2(Kin.Dom.1-N-terminal).
T1 construct: gene RPS6KA3
Particulars: concentration: 1 μM, replicates: in singlicate, n = 1.

For assay [2], the system named is T2, RSK2(Kin.Dom.2-C-terminal).
T2 construct: gene RPS6KA3
Particulars: concentration: 1 μM, replicates: in singlicate; n = 1.

The test system of assay [3] is T3, RSK3(Kin.Dom.1-N-terminal).
T3 construct: gene RPS6KA2
Particulars: concentration: 1 μM, replicates: in singlicate, n = 1.

In assay [4] the test system is T4, RSK3(Kin.Dom.2-C-terminal).
T4 construct: gene RPS6KA2
Particulars: concentration: 1 μM, replicates: in singlicate, n = 1.

Assay [5] concerns T5, RSK4(Kin.Dom.1-N-terminal).
T5 construct: gene RPS6KA6
Particulars: concentration: 1 μM, replicates: in singlicate, n = 1.

Assay [6] has as its system T6, RSK4(Kin.Dom.2-C-terminal).
T6 construct: gene RPS6KA6
Particulars: concentration: 1 μM, replicates: in singlicate, n = 1.

The next assay deals with S6K1. Particulars: concentration: 1 μM, replicates: in singlicate, n = 1.
In the next assay the test system is SBK1. Particulars: concentration: 1 μM, replicates: in singlicate, n = 1.
Another assay relates to SGK2. Particulars: concentration: 1 μM, replicates: in singlicate, n = 1.
A further assay relates to SGK3. Particulars: concentration: 1 μM, replicates: in singlicate, n = 1.
In a further assay the test system is SGK. Particulars: concentration: 1 μM, replicates: in singlicate, n = 1.
The next assay deals with SIK2. Particulars: concentration: 1 μM, replicates: in singlicate, n = 1.
The test system of the next assay is SIK. Particulars: concentration: 1 μM, replicates: in singlicate, n = 1.
The subject of the next assay is SLK. Particulars: concentration: 1 μM, replicates: in singlicate, n = 1.
The subject of the next assay is T7, SNARK.
T7 construct: gene NUAK2
Particulars: concentration: 1 μM, replicates: in singlicate, n = 1.

A further assay concerns SNRK. Particulars: concentration: 1 μM, replicates: in singlicate, n = 1.
The test system of the next assay is SRC. Particulars: concentration: 1 μM, replicates: in singlicate, n = 1.
A further assay has as its system SRMS. Particulars: concentration: 1 μM, replicates: in singlicate; n = 1.
In a further assay the test system is SRPK1. Particulars: concentration: 1 μM, replicates: in singlicate, n = 1.
A further assay concerns SRPK2. Particulars: concentration: 1 μM, replicates: in singlicate, n = 1.

Several values for one entry are separate records, joined by “and”; a condition that tells them apart may be missing. Equal values may be shown once. Read-outs that look alike come from different tables or passages of the source.
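Also: KINOMEscan kinase panel screen.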

For the molecule `NCCNS(=O)(=O)c1ccc(-c2ccnc3[nH]ccc23)cc1` [GSK977617], the “%Inh” value is 79% and 60% in assay [1] (1 µM); 0% in assay [2]; 40% and 14% in assay [3] (1 µM); 29% and 22% in assay [4] (1 µM); 54% and 23% in assay [5] (1 µM); 48% and 37% in assay [6] (1 µM). Further, the “%Inh” value with S6K1 (1 µM) was 71% and 73%; with SBK1 (1 µM) it was 79% and 57%; in the assay with SGK2 (1 µM) it was 24% and 4%; with SGK3 (1 µM), 57% and 44%; with SGK (1 µM) it was 45% and 33%; in the assay on SIK2 (1 µM) it was 12% and 0%. In addition, the “%Inh” value was 21% and 0% in the assay with SIK (1 µM); 89% and 75% in the assay with SLK (1 µM); 89% and 82% in the assay on SNARK (1 µM); 16% and 0% in the assay on SNRK (1 µM); 11% and 0% with SRC (1 µM); 0% in the assay on SRMS. For the same molecule, the “%Inh” value in the assay with SRPK1 (1 µM) is 87% and 65%; in the assay on SRPK2 (1 µM) it was 6% and 0%.

With `O=C(Nc1n[nH]c2cc(-c3cccc(F)c3)ccc12)C1CC1` [SB-735464], the “%Inh” value in assay [1] amounted to 0%; in [2], 15%; in assay [3], 2%; in [4], 0%; in [5], 9%; in assay [6], 17%. Moreover, the “%Inh” value in the assay with S6K1 turned out to be 49%; with SBK1 it was 21%; in the assay with SGK2, 0%; in the assay on SGK3 it was 13%; in the assay with SGK it was 13%; in the assay with SIK2, 0%. The “%Inh” value in the assay on SIK amounted to 0%; in the assay with SLK, 11%; with SNARK it was 0%; in the assay on SNRK, 0%; in the assay with SRC, 0%; in the assay on SRMS it was 18%. The “%Inh” value in the assay on SRPK1 worked out at 36%; with SRPK2 it was 4%.

`COc1ccc(Nc2nccc(N3CCC(NC(=O)Nc4cc(C)ccc4C)C3)n2)cc1` (stereo not drawn) [GSK1379741]: the “%Inh” value in assay [1] is 0%; in assay [2], 0%; in assay [3] it was 18%; in [4], 0%; in [5], 0%; in assay [6], 0%. The “%Inh” value with S6K1 is 11%; with SBK1, 0%; in the assay with SGK2 it was 0%; in the assay with SGK3 it was 0%; with SGK it was 0%; with SIK2, 0%. The “%Inh” value in the assay with SIK, with SLK, in the assay with SNARK, in the assay with SNRK, with SRC and in the assay on SRMS was 0% each time. In addition, the results for the “%Inh” value with SRPK1 and with SRPK2 were 27% and 0%, respectively.

Consider `Cn1cc(-c2ccc3c(c2)CCN3C(=O)Cc2ccccc2Cl)c2c(N)ncnc21` [GSK2608885], for which the “%Inh” value is recorded as 0% in assay [1]; 23% in [2]; 87% in [3]; 12% in assay [4]; 0% in assay [5]; 18% in assay [6]. The “%Inh” value stood at 14% in the assay with S6K1; 25% in the assay on SBK1; 0% in the assay on SGK2; 3% in the assay with SGK3; 0% in the assay with SGK; 52% in the assay with SIK2. For the same molecule, the “%Inh” value in the assay on SIK is given as 96.4%; in the assay with SLK, 99.2%; in the assay on SNARK it was 89%; in the assay on SNRK, 0%; in the assay with SRC it was 99.1%; in the assay on SRMS, 98.4%. Further, the “%Inh” value in the assay on SRPK1 came to 56%; in the assay with SRPK2, 0%.

`c1ccc(-c2cc(-c3c[nH]nc3-c3ccccn3)ccn2)cc1` [GW576604]: the “%Inh” value is on record as 0% in assay [1]; 0% in assay [2]; 0% in [3]; 4% in assay [4]; 0% in assay [5]; 8% in [6]. Also, the “%Inh” value in the assay on S6K1, in the assay on SBK1, in the assay on SGK2, in the assay on SGK3, in the assay on SGK and in the assay on SIK2 was 0% in each case. In addition, the “%Inh” value in the assay with SIK, in the assay with SLK, in the assay with SNARK, with SNRK, in the assay with SRC and in the assay on SRMS was 0% throughout. Further, the “%Inh” value is 24% in the assay on SRPK1 and 9% in the assay with SRPK2.

Consider `Nc1nccc(-c2c(-c3ccc(F)cc3)ncn2C2CCN(CC(F)(F)F)CC2)n1` [SB-236560], for which the “%Inh” value amounted to 14% in assay [1]; 35% in assay [2]; 13% in assay [3]; 35% in assay [4]; 0% in assay [5]; 56% in assay [6]. Moreover, the “%Inh” value turned out to be 0% in the assay with S6K1; 0% in the assay with SBK1; 0% in the assay with SGK2; 3% in the assay with SGK3; 25% in the assay on SGK; 0% in the assay on SIK2. For the same molecule, the “%Inh” value in the assay with SIK turned out to be 0%; with SLK it was 0%; with SNARK, 0%; in the assay with SNRK, 16%; in the assay on SRC, 0%; with SRMS, 0%. The “%Inh” value in the assay with SRPK1 amounted to 19%; with SRPK2, 41%.

In the case of `Cc1ccc(NC(=O)c2ccnc(N3CCN(C)CC3)c2)cc1-c1ccc(C(=O)NCC2CC2)cc1` [GW775604], the “%Inh” value in [1] was determined as 0%; in [2], 0%; in [3], 0%; in [4] it was 15%; in assay [5], 0%; in [6], 7%. Moreover, the “%Inh” value in the assay with S6K1 is 9%; in the assay on SBK1 it was 0%; in the assay on SGK2, 0%; with SGK3, 0%; with SGK it was 0%; in the assay on SIK2 it was 21%. In addition, the “%Inh” value is recorded as 0% in the assay on SIK; 0% in the assay with SLK; 0% in the assay with SNARK; 0% with SNRK; 0% in the assay with SRC; 3% in the assay with SRMS. In addition, the “%Inh” value in the assay on SRPK1 and with SRPK2 was 0% in each case.

As for `Cc1ccc(C(=O)NCC(N)=O)cc1-n1c(C)cc(OCc2ccc(F)cc2F)c(Br)c1=O`, the “%Inh” value was found to be 0% in assay [1]; 0% in assay [2]; 22% in [3]; 9% in [4]; 0% in assay [5]; 29% in [6]. The “%Inh” value is 3% with S6K1; 0% in the assay with SBK1; 0% with SGK2; 0% in the assay with SGK3; 0% with SGK; 0% in the assay on SIK2. Also, the “%Inh” value in the assay with SIK is 6%; in the assay with SLK, 24%; in the assay with SNARK, 0%; with SNRK, 15%; in the assay with SRC, 16%; in the assay with SRMS it was 0%. In addition, the “%Inh” value in the assay with SRPK1 and in the assay on SRPK2 was 0% each time.

`c1ccc(-c2n[nH]cc2-c2ccnc3ccccc23)nc1` [GW271431]: the “%Inh” value in assay [1] turned out to be 0%; in assay [2], 0%; in assay [3] it was 0%; in [4], 0%; in assay [5], 0%; in assay [6] it was 48%. The “%Inh” value in the assay with S6K1 amounted to 1%; with SBK1, 9%; with SGK2, 6%; in the assay on SGK3 it was 10%; in the assay on SGK, 0%; with SIK2, 9%. Further, the “%Inh” value worked out at 8% with SIK; 16% in the assay on SLK; 0% with SNARK; 0% in the assay with SNRK; 7% with SRC; 0% with SRMS. Moreover, the “%Inh” value with SRPK1 is 25%; with SRPK2, 0%.
